Many of the other results were omitted from the sample, so hits are more common in it than they were.
DAT uptake mod = changed hDAT dopamine uptake under cocaine IC80, either direction, primary screen, cocaine antagonist project, cell-based, LLC-PK1 hDAT, [14C]-dopamine uptake, MLSMR; Sodium-dependent dopamine transporter (Homo sapiens), Q01959; LLC-PK1 hDAT cells, [14C]-dopamine uptake with cocaine IC80; actives deviate in either direction; B-score at 10 µM; 110,000 tested, 1.3% active; AID 449768, 2010;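 active = Z score or B-score, a plate-position-corrected score, falls beyond the plate's 99.7% confidence bounds, in either direction; inactive = both scores lie inside the 99.7% bounds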;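 also: scored against the spread of the other compound wells on the same plate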
JNK3 blocker = JNK3 kinase activity inhibitors, primary screen, biochemical, human, purified enzyme; Mitogen-activated protein kinase 10 (Homo sapiens), P53779; HTS; inhibition, % at 8 µM; 60,000 tested, 0.61% active; AID 746, 2007; in the data active = inhibition above about 17%;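 also: 0% = DMSO and 100% = reference inhibitor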
Target sequence (P53779 whole entry, looked up): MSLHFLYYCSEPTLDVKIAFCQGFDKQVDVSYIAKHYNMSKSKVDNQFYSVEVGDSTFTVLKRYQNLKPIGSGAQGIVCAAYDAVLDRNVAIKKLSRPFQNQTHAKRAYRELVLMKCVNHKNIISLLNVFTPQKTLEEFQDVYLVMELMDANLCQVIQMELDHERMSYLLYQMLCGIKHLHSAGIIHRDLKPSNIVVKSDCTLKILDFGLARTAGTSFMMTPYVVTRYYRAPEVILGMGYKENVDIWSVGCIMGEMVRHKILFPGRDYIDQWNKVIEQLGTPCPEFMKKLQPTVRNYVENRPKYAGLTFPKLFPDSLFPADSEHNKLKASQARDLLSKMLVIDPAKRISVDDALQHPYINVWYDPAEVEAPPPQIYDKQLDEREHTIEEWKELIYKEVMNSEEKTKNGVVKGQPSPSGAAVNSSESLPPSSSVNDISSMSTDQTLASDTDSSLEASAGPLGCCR
D1 allo mod = D1 CRE-luciferase signal change, two-sided – cell-based, HEK293 D1, dopamine EC30, D1 allosteric modulator project, primary screen | 58,000 tested, 5.9% active | B-score at 10 µM | dopamine EC30 potentiation; actives deviate in either direction | D(1A) dopamine receptor (Homo sapiens), P21728;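 active = luminescence count or its row- and column-corrected plate score outside the 99.7% band of the plate's sample wells, on either side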
ROCK2 inh = inhibitors of human ROCK2 kinase, primary screen, biochemical, high-throughput, luminescence; inhibition, % at 6 µM; Rho-associated protein kinase 2 (Homo sapiens), O75116; purified ROCK2, Kinase-Glo ATP depletion luminescence; 60,000 tested, 0.35% active;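 active = inhibition above the screen-wide mean inhibition plus 3 SD, cut at about 18% in these data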;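 also: plate controls were DMSO wells for no effect and Y-27632 control wells after no-enzyme background subtraction for full effect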
PKA kinase inh = inhibitors of human PKA kinase activity, primary screen, biochemical, ATP-depletion luminescence, Kemptide substrate; PKA Kemptide phosphorylation, Kinase-Glo ATP luminescence; 65,000 tested, 0.1% active; inhibition, % at 6 µM; cAMP-dependent protein kinase catalytic subunit alpha (Homo sapiens), P17612;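 active = inhibition above the screen-wide mean inhibition plus 3 SD, cut at about 21% in these data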
Active calls of the source: *; · = no result given.

SMILES	DAT uptake mod	JNK3 blocker	D1 allo mod	ROCK2 inh	PKA kinase inh
CCCCN1C2=NCCCN2c2ccccc21	-0.11	·	·	·	·
CCOC(=O)c1oc2ccccc2c1NC(=O)Cc1cccs1	0.57	5	0.69	2	-1
CCCn1c(SCC(=O)Nc2nnc(C)s2)nnc1-c1ccoc1C	-0.13	-8	0.22	2	2
CCOC(=O)CC(=O)CSc1ncnc2c1oc1ccccc12	·	42*	0.91	6	4
CCn1cc(S(=O)(=O)CC(=O)Nc2ccc(OC)cc2)c2ccccc21	0.037	-6	0.48	2	-2
O=C(CSc1nnc2ccccn12)NC(=O)NC1CCCCC1	-0.16	-6	-5.5*	3	9
NC(=O)CC(NC(=O)c1ccccc1)C(=O)O (configuration not stated)	-1.9	·	·	·	·
CCCNC(=O)c1ccc2c(=O)n3c(-c4ccc(C)cc4)csc3nc2c1	-0.42	·	·	·	·
COc1ccc(C(=O)NC(NC(=S)Nc2ccc(S(N)(=O)=O)cc2)C(Cl)(Cl)Cl)cc1 (configuration not stated)	-2.3*	·	·	·	·
CCNC(=S)NNC(=O)c1cc(-c2cc(C)ccc2C)nc2ccccc12	0.61	·	·	·	·
CCN1C(=O)c2cccc3c(S(=O)(=O)Nc4ccncc4)ccc1c23	0.79	·	·	·	·
Cc1ccc(OCCn2cc(/C(N)=N/O)c3ccccc32)cc1C	0.11	1	-3.1*	0	-1
O=c1cc(Nc2ccc3c(c2)OCO3)[nH]c(=O)n1-c1ccc(Br)cc1	0.053	·	-7.6*	·	10
C=CCc1ccccc1OCC(O)CN1CCN(c2ccc(OC)cc2)CC1 (configuration not stated)	-1.1	-4	-2.6*	4	-3
Cc1ccc(-c2nnc(N3CCN(C(=O)c4ccco4)CC3)c3ccccc23)cc1	2.9*	-7	-1.8	7	3
CCCCNC(=O)c1sc2ncnc(N3CCc4ccccc4C3)c2c1C	4.2*	·	·	·	·
CC(O)(CS(=O)(=O)Cc1ccccc1)C(=O)Nc1cccc(C(F)(F)F)c1 (configuration not stated)	-2.8*	·	·	·	·
O=C(Cc1cccs1)N1CCN(c2ccccn2)CC1	0.32	2	-4.5*	5	6
O=c1ccc(-c2ccccc2)n[nH]1	-0.0099	·	·	·	·
Cc1ccc(C(C)C)c(OCCNc2nc3c(c(=O)n(C)c(=O)n3C)n2C)c1	·	-2	-1.3	2	2
COc1ccc(S(=O)(=O)NNC(=O)C2Cc3c(ccc4ccccc34)O2)cc1 (configuration not stated)	1.1	·	·	·	·
CN1CCN(C(=O)C2=C[C@H](c3csc4ccccc34)C[C@H](OCCCCO)O2)CC1	1.5	·	·	·	·
COc1ccc(C(=O)c2coc3ccc(O)c(CN4CCCCC4)c23)cc1	3.5*	4	-0.46	5	8
CCOc1ccc(C2/C(=C(/O)c3ccc(OC)cc3)C(=O)C(=O)N2c2cc(C)on2)cc1OC (configuration not stated)	3.6*	-4	0.096	14	8
CCC1(CC)Cc2ccccc2-c2nc(NCCO)[nH]c(=O)c21	-2.7*	·	·	·	·
SMILES	DAT uptake mod	JNK3 blocker	D1 allo mod	ROCK2 inh	PKA kinase inh
CCN(CC)C(=O)CN(C#N)c1nc(NC(C)C)nc(NC(C)C)n1	0.34	-5	·	-2	0
COCCOC(=O)C1=C(C)Nc2nc(C)nn2C1c1ccc(F)cc1 (configuration not stated)	-0.36	2	-0.55	-3	-1
O=C(CCN1C(=O)c2ccccc2C1=O)Nc1ccc(S(=O)(=O)N2CCOCC2)cc1	0.42	-1	-0.064	6	2
O=C(/C=C/c1ccc(O)c(O)c1)O[C@H](Cc1ccc(O)c(O)c1)C(=O)O	-1.3	·	·	·	·
Cc1cc(NC(=O)CSc2nc3c(c(=O)n2Cc2ccccc2)SC(C)C3)no1 (configuration not stated)	0.096	6	5.5*	2	4
Cc1ccc(C2C3CN(C(C)C)CC=C3C(C#N)=C(N)C2(C#N)C#N)cc1 (configuration not stated)	·	5	-3.1*	4	4
C=CS(=O)(=O)c1ccc(Oc2ccc(S(=O)(=O)C=C)cc2)cc1	·	8	-4.8*	5	8
O=C1CSC(c2cn(-c3ccccc3)nc2-c2cccs2)N1CC1CCCO1 (configuration not stated)	2.7*	8	-0.038	2	4
CCN(CC)S(=O)(=O)c1csc(C(=O)NCc2ccccc2)c1	2.6*	·	·	·	5
Cn1c(=O)cc(OCC(=O)NCCCN2CCN(c3ccccc3F)CC2)c2ccccc21	-0.42	9	0.56	7	3
Cc1ccc(OCC(O)Cn2c3ccccc3c3ccccc32)cc1 (configuration not stated)	1.7*	·	·	·	·
O=C(NC1=NCCS1)c1ccc(OCC2CCCO2)cc1 (configuration not stated)	-1	4	-3*	2	6
C=CCNc1oc(-c2cccs2)nc1C#N	-0.2	·	·	·	·
c1nc(NC2CCCCC2)c2[nH]cnc2n1	0.41	8	·	34*	39*
O=C1N2c3ccccc3CCc3cccc(c32)C1(O)C(F)(F)F (configuration not stated)	-2.2	-6	-2.7*	0	-5
Cc1cc(C)c(S(C)(=O)=O)c(Sc2ccc(Cl)cc2)n1	-0.91	·	·	·	·
COc1ccc(OC)c2[nH]c(=O)c(CCNC(=O)c3ccc(Br)o3)cc12	0.35	-4	0.16	3	5
Cc1ccc(-n2c(=O)[nH]cc(C(=O)Nc3ccc4c(c3)OCCO4)c2=O)cc1C	-0.071	5	0.093	3	-1
O=C(c1ccc2c(=O)n3c(nc2c1)CCCCC3)N1CCN(C(c2ccccc2)c2ccccc2)CC1	-4.1*	·	·	·	·
CSc1ccc(S(=O)(=O)N2CCN(Cc3ccc4c(c3)OCO4)CC2)cc1	0.52	-9	-1	-4	4
CCCNC(=O)C(Cc1ccccc1)NS(=O)(=O)c1ccc2c(c1)CCC(=O)N2 (configuration not stated)	-2.2*	-1	1.1	-1	5
Cc1ccccc1-c1ccc(=O)n(CC(=O)Nc2ccc(N3CCOCC3)cc2)n1	1.5	-8	·	6	7
COCCN1CCn2c(nc3cc(NC(=O)c4cccs4)ccc32)C1	-0.44	·	·	·	·
COc1cc(O)c(C(CCN2CCCC(C)C2)c2ccc3c(c2)OCO3)c(OC)c1 (configuration not stated)	0.27	·	·	·	·
Cc1ccc(C)c(N2CCN(C(=O)CC3Sc4ccccc4NC3=O)CC2)c1 (configuration not stated)	3.4*	-2	0.71	3	6
CCCCNC(=O)[C@@H]1CC=C[C@@H]2CCN(C3CC3)C(=O)[C@@H]21	-0.65	·	·	·	·
CC(Sc1nnnn1C)C(=O)Nc1ccc(N2CCOCC2)cc1 (configuration not stated)	-7.8*	-5	·	5	8
O=C(Nc1ccc(O)cc1)c1ccc(C(=O)c2ccccc2)o1	0.13	2	-3.2*	9	0
Cc1cccn2c(=O)c3cc(C(=O)NC(C)c4ccccc4)c(=N)n(CCCn4ccnc4)c3nc12 (configuration not stated)	·	-4	0.75	2	7

Bioassay records: PubChem BioAssay, several laboratories
